Assay [1] is described as follows: antimalarial activity against Dd2 strain (AID 2302;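 active means growth inhibition above 50% at the single 2 µM test dose, taken to imply half-maximal potency below 2 µM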;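 further: 0% = DMSO untreated growth and 100% = chloroquine plus artemisinin killed control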). As to conditions: P. falciparum Dd2 in RBCs, LDH growth readout, 72 h; at 2 µM; stronger effect = higher value.
A short description of assay [2]: HepG2 cytotoxicity, primary screen, cytotoxicity control for P. falciparum antimalarial project, cell-based, ATP luminescence (AID 2303;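 active means inhibition above 50%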;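 further: 0% = DMSO wells and 100% = digitonin-killed cells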). As to conditions: HepG2 viability, 24-48 h, at 10 µM, stronger effect = higher value.
The target of assay [3] is L-lactate dehydrogenase (Plasmodium falciparum (isolate CDC / Honduras)) (UniProt Q27743). The experiment in a line: PfLDH activity inhibition – cell lysate, 3D7 strain, counter-screen for P. falciparum growth inhibition project (AID 2304).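 Further: 0% = vehicle and 100% = reference inhibitor.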 The note with it: P. falciparum 3D7 crude extract, LDH APAD/NBT absorbance; at 2 µM; stronger effect = higher value. For orientation: Counterscreens check selectivity or assay interference.

Assay [4] can be described thus: inhibition of 3D7 malaria parasite growth – strain 3D7 (AID 2306).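 Further: 0% = DMSO wells and 100% = chloroquine plus artemisinin control wells.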 The note with it: P. falciparum 3D7 erythrocytic growth, LDH absorbance, 72 h; at 2 µM; stronger effect = higher value.
The target in assay [5] is Calcium-dependent protein kinase 1 (Plasmodium falciparum (isolate 3D7)) (UniProt P62344). Nature of the assay: PfCDPK1 kinase inhibitors, biochemical, TCAMS library (AID 1159585; cut-off not given, nearly all actives have IC50 up to about 0.98 µM;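 further: inhibitors leave more ATP so luminescence rises with inhibition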). As to conditions: recombinant PfCDPK1, Kinase-Glo ATP depletion luminescence.
Assay [6] has as its target Plasmodium falciparum protein kinase 6 (PK6, PF3D7_1337100) (UniProt Q8IDW1). Nature of the assay: PfPK6 kinase inhibitors, biochemical, TCAMS library (AID 1159586). As to conditions: recombinant PfPK6, Kinase-Glo ATP depletion luminescence.
Assay [7] addresses Protein kinase 7 (PK7), Plasmodium falciparum 3D7 (PF3D7_0213400) (UniProt Q7YTF7). Nature of the assay: inhibition of Plasmodium PK7 catalytic activity – biochemical, TCAMS antimalarial set, Kinase-Glo luminescence (AID 1159587). As to conditions: recombinant PfPK7, Kinase-Glo ATP depletion luminescence.
The target in assay [8] is Calcium-dependent protein kinase 4 (Plasmodium falciparum (isolate 3D7)) (UniProt Q8IBS5). The experiment in a line: PfCDPK4 kinase inhibitors, biochemical, TCAMS library (AID 1159588; cut-off not given, nearly all actives have IC50 up to about 0.91 µM). The note with it: recombinant PfCDPK4, Kinase-Glo ATP depletion luminescence. For orientation: In Kinase-Glo more light means more ATP remaining.

Values without a mark were called inactive. For some of these results: Entries with a potency or affinity are not part of this list. The source made the active and inactive calls. Unless noted, how the calls were made is not given here.

Sequence of Protein kinase 7 (PK7), Plasmodium falciparum 3D7 (PF3D7_0213400) (Q7YTF7 1-343): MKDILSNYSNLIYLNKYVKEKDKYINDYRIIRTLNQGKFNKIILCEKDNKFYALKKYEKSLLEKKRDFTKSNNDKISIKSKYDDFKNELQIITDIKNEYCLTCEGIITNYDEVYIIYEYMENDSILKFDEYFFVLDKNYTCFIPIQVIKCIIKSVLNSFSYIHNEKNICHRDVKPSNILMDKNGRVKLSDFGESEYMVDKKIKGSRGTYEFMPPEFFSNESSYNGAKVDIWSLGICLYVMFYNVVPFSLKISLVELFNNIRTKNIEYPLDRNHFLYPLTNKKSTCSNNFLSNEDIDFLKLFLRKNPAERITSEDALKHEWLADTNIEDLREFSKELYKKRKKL
Sequence of Calcium-dependent protein kinase 1 (Plasmodium falciparum (isolate 3D7)) (P62344 whole entry, looked up): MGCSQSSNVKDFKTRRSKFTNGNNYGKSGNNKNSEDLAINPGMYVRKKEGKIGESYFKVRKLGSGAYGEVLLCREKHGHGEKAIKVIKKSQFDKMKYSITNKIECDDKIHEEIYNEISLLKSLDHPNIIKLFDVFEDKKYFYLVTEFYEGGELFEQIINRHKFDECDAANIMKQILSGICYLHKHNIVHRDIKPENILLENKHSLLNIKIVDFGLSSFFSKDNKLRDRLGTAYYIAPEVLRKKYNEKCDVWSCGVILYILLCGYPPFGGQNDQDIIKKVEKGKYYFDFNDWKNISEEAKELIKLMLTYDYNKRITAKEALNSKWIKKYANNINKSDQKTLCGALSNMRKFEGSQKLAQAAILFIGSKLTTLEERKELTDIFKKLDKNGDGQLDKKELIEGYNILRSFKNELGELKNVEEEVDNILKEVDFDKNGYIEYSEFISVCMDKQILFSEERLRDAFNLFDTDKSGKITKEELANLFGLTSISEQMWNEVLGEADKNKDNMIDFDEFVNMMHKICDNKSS
Sequence of L-lactate dehydrogenase (Plasmodium falciparum (isolate CDC / Honduras)) (Q27743 whole entry, looked up): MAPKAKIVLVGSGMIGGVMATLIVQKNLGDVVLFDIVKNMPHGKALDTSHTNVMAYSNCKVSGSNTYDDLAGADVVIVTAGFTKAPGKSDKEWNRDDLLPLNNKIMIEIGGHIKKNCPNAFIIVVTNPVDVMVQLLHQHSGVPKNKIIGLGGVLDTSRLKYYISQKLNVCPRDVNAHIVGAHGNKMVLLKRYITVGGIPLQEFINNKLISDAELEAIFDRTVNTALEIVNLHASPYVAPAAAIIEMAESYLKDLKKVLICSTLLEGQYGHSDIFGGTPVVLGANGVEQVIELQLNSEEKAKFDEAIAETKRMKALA
Sequence of Calcium-dependent protein kinase 4 (Plasmodium falciparum (isolate 3D7)) (Q8IBS5 whole entry, looked up): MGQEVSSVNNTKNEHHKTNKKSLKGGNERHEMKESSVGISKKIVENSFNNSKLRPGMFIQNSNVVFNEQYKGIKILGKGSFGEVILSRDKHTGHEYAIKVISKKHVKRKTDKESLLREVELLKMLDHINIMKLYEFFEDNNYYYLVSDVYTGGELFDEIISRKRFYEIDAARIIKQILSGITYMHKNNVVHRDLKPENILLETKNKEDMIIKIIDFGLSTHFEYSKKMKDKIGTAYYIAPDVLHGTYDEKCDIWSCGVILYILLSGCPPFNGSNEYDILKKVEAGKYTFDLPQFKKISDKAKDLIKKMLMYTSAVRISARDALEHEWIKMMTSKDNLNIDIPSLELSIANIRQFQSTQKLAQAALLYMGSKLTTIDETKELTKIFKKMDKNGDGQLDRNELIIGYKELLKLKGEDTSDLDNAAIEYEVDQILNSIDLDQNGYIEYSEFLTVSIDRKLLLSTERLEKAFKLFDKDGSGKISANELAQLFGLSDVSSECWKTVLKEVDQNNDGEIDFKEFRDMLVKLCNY
Sequence of Plasmodium falciparum protein kinase 6 (PK6, PF3D7_1337100) (Q8IDW1 1-305): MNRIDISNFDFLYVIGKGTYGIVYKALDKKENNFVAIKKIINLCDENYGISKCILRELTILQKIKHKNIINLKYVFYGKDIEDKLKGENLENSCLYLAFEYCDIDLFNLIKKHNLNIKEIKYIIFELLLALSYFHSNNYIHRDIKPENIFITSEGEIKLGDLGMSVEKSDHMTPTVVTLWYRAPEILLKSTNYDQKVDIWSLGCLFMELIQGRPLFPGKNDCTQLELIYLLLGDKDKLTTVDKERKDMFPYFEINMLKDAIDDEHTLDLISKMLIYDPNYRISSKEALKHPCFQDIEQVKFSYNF

What is called inhibition is the change of the read-out against control, counted positive when it falls. Take `CN(C(=O)/C=C/c1c(Cl)cccc1Cl)C1CCN(CCCCCNC(=O)/C=C/c2ccc(Cl)c(Cl)c2)CC1`: the growth inhibition in assay [1] is 62% (active); in assay [4] it was 92% (active). The values for the inhibition in assay [2] and in assay [3] were 78% (active) and 4%, respectively. Further, the outcome in assay [5], in assay [6], in assay [7] and in assay [8] was inactive.
`CN(C)CCNc1ncnc2c1[nH]c1ccc(Br)cc12`: the growth inhibition was 7% in assay [1] and 100% (active) in assay [4]. Also, the inhibition was 2% in assay [2] and -2% in assay [3]. Further, the outcome in assay [5], in assay [6], in assay [7] and in assay [8] was inactive.
`COC(=O)c1cccc(CNCc2cccc(-c3cccc(-c4nc5ccccc5[nH]4)c3)c2)c1`: the figures for the growth inhibition in assay [1] and in assay [4] were 58% (active) and 95% (active), respectively. Further, the figures for the inhibition in assay [2] and in assay [3] were 3% and -3%, respectively. Besides, the outcome in assay [5], in assay [6], in assay [7] and in assay [8] was inactive.
Take `COc1ccc2nccc([C@@H](O)CN3CCC(NCc4ccc5cccc(O)c5n4)CC3)c2c1`: the growth inhibition in assay [1] was 40%; in assay [4], 93% (active). For the same molecule, the inhibition in assay [2] is 10%; in assay [3], 1%. For the same molecule, the outcome in assay [5], in assay [6], in assay [7] and in assay [8] was inactive.
`Cc1ccc(CNC(=O)[C@H](CC(C)C)Nc2cc(C)nc(NCc3ccccc3C)n2)cc1`: the growth inhibition in assay [1] is 35%; in assay [4], 87% (active). The inhibition was 3% in assay [2] and 1% in assay [3]. Also, the outcome in assay [5], in assay [6], in assay [7] and in assay [8] was inactive.
For `COc1cc2nc(N3CCC(CNC(=O)c4ccc(-c5ccc(C(=O)N(C)C)cc5OCCO)cc4)CC3)nc(N)c2cc1OC`, the results for the growth inhibition in assay [1] and in assay [4] were 8% and 100% (active), respectively. In addition, the inhibition in assay [2] was -7%; in assay [3], -1%. The result in assay [5], in assay [6], in assay [7] and in assay [8] was inactive.
For `COc1ccc(NC(=O)N2CCCN(CCCCCNC(=O)/C=C/c3ccc(C(F)(F)F)cc3)CC2)cc1Cl`, the values for the growth inhibition in assay [1] and in assay [4] were -5% and 93% (active), respectively. The inhibition in assay [2] was 21%; in assay [3], 4%. The result in assay [5], in assay [6], in assay [7] and in assay [8] was inactive.
On to `N[C@@H](COc1cccc2c(-c3ccncc3)c(-c3cccc(NC(=O)Nc4ccccc4)c3)nn12)c1ccccc1`, for which the values for the growth inhibition in assay [1] and in assay [4] were 71% (active) and 101% (active), respectively. For the same molecule, the inhibition in assay [2] was 9%; in assay [3], 2%. Further, the result in assay [5], in assay [6], in assay [7] and in assay [8] was inactive.
As for `O=C(Nc1cccc(-c2ccc(CN3CCCC3)cc2)c1)c1cccc(F)c1`, the growth inhibition was 17% in assay [1] and 99% (active) in assay [4]. Besides, the inhibition in assay [2] was 20%; in assay [3], -6%. Also, the outcome in assay [5], in assay [6], in assay [7] and in assay [8] was inactive.
As for `Oc1cccc(/C=N/Nc2ccnc3cc(Cl)ccc23)c1`, the growth inhibition in assay [1] was 95% (active); in assay [4] it was 104% (active). The inhibition was -9% in assay [2] and 0% in assay [3]. Besides, the result in assay [5], in assay [6], in assay [7] and in assay [8] was inactive.
Take `Cc1onc(-c2ccccc2Cl)c1C(=O)Nc1cc(Cl)c(Cl)cc1Cl`: the growth inhibition in assay [1] was 57% (active); in assay [4] it was 90% (active). Besides, the inhibition in assay [2] was 3%; in assay [3], 7%. The result in assay [5], in assay [6], in assay [7] and in assay [8] was inactive.
On to `Cc1cccc(/C=C/C(=O)NC2CCC(N3CCC(c4ccccc4C)CC3)CC2)c1` (stereo not given), for which the growth inhibition in assay [1] was 20%; in assay [4], 92% (active). The inhibition is 67% (active) in assay [2] and -3% in assay [3]. Also, the outcome in assay [5], in assay [6], in assay [7] and in assay [8] was inactive.
For `CCc1nc(N)nc(N)c1-c1ccc(F)c(F)c1`, the growth inhibition in assay [1] was -1%; in assay [4], 98% (active). Further, the results for the inhibition in assay [2] and in assay [3] were 58% (active) and -3%, respectively. Besides, the result in assay [5], in assay [6], in assay [7] and in assay [8] was inactive.
Regarding `Cc1ccc(NC(=O)Nc2ccc(Br)cc2)cc1OCCN(C)C`, the growth inhibition is 15% in assay [1] and 84% (active) in assay [4]. For the same molecule, the inhibition is 13% in assay [2] and -1% in assay [3]. Further, the result in assay [5], in assay [6], in assay [7] and in assay [8] was inactive.
Consider `COCCN1CCN(Cc2cccc(-c3ccc(-c4nc5ccccc5[nH]4)cc3)c2)CC1`, for which the growth inhibition is 50% (active) in assay [1] and 100% (active) in assay [4]. Besides, the inhibition was 9% in assay [2] and 1% in assay [3]. The result in assay [5], in assay [6], in assay [7] and in assay [8] was inactive.
For the molecule `COc1ccc(NC(=O)Nc2ccc(-c3ccccc3)cc2Cl)cc1N1CCN(C)CC1`, the growth inhibition in assay [1] is 30%; in assay [4], 90% (active). For the same molecule, the values for the inhibition in assay [2] and in assay [3] were 40% and 0%, respectively. The result in assay [5], in assay [6], in assay [7] and in assay [8] was inactive.
As for `N#Cc1ccc2c(c1)CCN(CCC1CCC(NC(=O)/C=C/c3ccc(F)c4ccccc34)CC1)CC2` (stereo not given), the growth inhibition is 19% in assay [1] and 95% (active) in assay [4]. Further, the results for the inhibition in assay [2] and in assay [3] were 29% and -2%, respectively. Further, the result in assay [5], in assay [6], in assay [7] and in assay [8] was inactive.
Turning to `O=C(NCCCCN1CCN(CC=Cc2ccccc2)CC1)c1ccc(NC(=O)c2cc(Cl)cc(Cl)c2)cc1`, the growth inhibition in assay [1] is 63% (active); in assay [4] it was 100% (active). Also, the inhibition in assay [2] was 26%; in assay [3] it was 4%. For the same molecule, the outcome in assay [5], in assay [6], in assay [7] and in assay [8] was inactive.
Consider `COc1cc(Nc2nc(N)c3cc(OC)c(OC)cc3n2)cc(OC)c1`, for which the growth inhibition was 102% (active) in assay [1] and 101% (active) in assay [4]. Moreover, the inhibition was 7% in assay [2] and 4% in assay [3]. The result in assay [5], in assay [6], in assay [7] and in assay [8] was inactive.
In the case of `CCCCCCCNCCNc1cc(C)nc2ccccc12`, the growth inhibition in assay [1] was 99% (active); in assay [4], 100% (active). The inhibition in assay [2] is 58% (active); in assay [3], -4%. The outcome in assay [5], in assay [6], in assay [7] and in assay [8] was inactive.
